TROY signal inh = inhibitors of TROY-driven NF-kB signaling, primary screen, Q293 LMP1-TROYcd cells, NF-kB luciferase, uHTS; Q293 LMP1-TROYcd NF-kB luciferase reporter, 4 h; inhibition, % at 10 µM; actives 0.98% (n = 360,000); AID 1347056, 2019;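 active = compounds whose plate-normalised and pattern-corrected inhibition of the luciferase reporter signal at the single screening dose is 50% or more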
Peg3 prom inh = Peg3 promoter-driven luciferase inhibitors, primary screen, cell-based, HeLa, luciferase luminescence | HeLa PEG-Prom luciferase reporter, overnight | AID 588405, 2011 | actives 1.7% (n = 360,000) | inhibition, % at 20 µM;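 active = inhibition of at least 50% at 20 µM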
TWEAK Fn14 block = inhibitors of TWEAK-Fn14 signaling, primary screen, luciferase reporter cells, uHTS; TWEAK-stimulated Fn14 reporter cells, luciferase luminescence, 8 h; inhibition, % at 10 µM; actives 2% (n = 360,000); in the data active = inhibition above about 50%
HIF-2a block = HIF-2a reporter inhibitors, primary screen, luminescence, 786-0 RCC cells; 786-0 RCC cells HIF-2a reporter, luciferase luminescence, overnight; actives 0.72% (n = 360,000); inhibition, % at 18.8 µM;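 active = inhibition of the luminescence signal of 40% or more relative to plate controls, in a single-dose primary screen at 18.75 µM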
KKLEB tox = cytotoxicity in KKLEB CF airway cells, primary screen, cytotoxicity control for CF NF-kB inhibitor project, cell-based, uHTS, fluorescence assay plates | KKLEB CF airway cells viability, ATPlite luminescence, overnight; active compounds read low; cells stimulated with P. aeruginosa culture filtrate | activity change (cytotoxicity), % at 5 µM | actives 0.36% (n = 360,000);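 active = corrected activity change at or below -50% at 5 µM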
CF NFkB block = inhibitors of PAF-induced NF-kB signaling, primary screen, cell-based, GFP fluorescence, uHTS. inhibition, % at 5 µM. AID 588850, 2011. actives 0.86% (n = 360,000). KKLEB NF-kB-GFP reporter, GFP fluorescence overnight;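 active = at least 50% inhibition at 5 µM, scaled per plate between neutral and stimulator controls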;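 note: PAF is a Pseudomonas aeruginosa culture filtrate used as stimulus; plate controls were PAF-stimulated DMSO wells for no effect and unstimulated DMSO wells for full effect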
CF NFkB inh conf = inhibitors of PAF-induced NF-kB signaling, retest, confirmation, cell-based, GFP fluorescence, single concentration; inhibition, % at 5 µM; KKLEB CF airway cells, overnight; actives 64% (n = 1,300); shares compounds with CF NFkB block; in the data active = inhibition above about 40%;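 note: stimulus PAF is a Pseudomonas aeruginosa filtrate and not platelet activating factor; plate controls were DMSO wells with stimulus for no effect and unstimulated DMSO wells for full effect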
Starred values were filed as active, the others as inactive; . = not tested or not shown. This is a sample that favours compounds with a hit; in the whole collection about 4% have one here.

SMILES | TROY signal inh | Peg3 prom inh | TWEAK Fn14 block | HIF-2a block | KKLEB tox | CF NFkB block | CF NFkB inh conf
CCCCN(CCCC)c1ncnc2nc[nH]c12 | 33 | 6 | 59* | 34 | -19 | 53* | 70*
CSc1ncc(C(=O)Nc2ccc(C(C)=O)cc2)c(-c2ccccc2)n1 | -7 | -99 | 4 | -122 | 7 | -10 | .
COc1cccc(N2CCN(c3c(C#N)c(C(F)(F)F)nn3C)CC2)c1 | 24 | -4 | 34 | 20 | -4 | 52* | 61*
COc1cccc(CNc2ncnc3cc(OC)c(OC)cc23)c1 | 9 | 21 | 5 | 22 | 1 | 8 | .
C/C(=N\NC(=O)c1ccncc1)c1cccs1 | -4 | -52 | -3 | -79 | -2 | 4 | .
COc1ccc(NC(=O)Cn2nnc(C(=O)Nc3ccc(F)c(Cl)c3)c2N)cc1 | 15 | 22 | -17 | -2 | -44 | 61* | -1
COc1cccc(-c2ccc3ncnc(NCc4cccnc4)c3c2)c1 | 45 | 29 | 74* | 26 | -16 | 71* | 83*
N#Cc1cc(C(=O)c2cc(Cl)ccc2O)cn(-c2ccccc2)c1=O | 4 | 14 | -9 | 5 | -7 | 9 | .
C=CCNc1ncnc2c1ncn2[C@H]1CN(C2CCCC2)C[C@@H](CO)O1 | 8 | -16 | 8 | 7 | -6 | 20 | .
CC(C)(C)OC(=O)N1CCCC(C(=O)Nc2ccc(C(=O)NCc3ccccc3)cc2)C1 (stereo not given) | 17 | -2 | 5 | -7 | 11 | -17 | .
c1csc(-c2nc3ccccn3c2NC2CCCCC2)c1 | -65 | -5 | 1 | -18 | 2 | 6 | .
CCN(CC)c1ncnc2ccc(Br)cc12 | 35 | 15 | 50 | 19 | -17 | 71* | 40*
CCOC(=O)c1c(NC(=O)c2nn(CC)cc2Br)sc2c1CCCCC2 | -18 | -3 | -13 | -13 | 9 | 6 | .
COc1ccc(NC(=O)Cn2ncc(Cl)c(Cl)c2=O)cc1S(=O)(=O)N1CCOCC1 | -2 | 97* | 74* | 37 | -14 | 55* | 18
C/C(=C\[C@@H](NP(=O)(c1ccccc1)c1ccccc1)c1ccccc1)CO[Si](c1ccccc1)(c1ccccc1)C(C)(C)C | -16 | 17 | 1 | 3 | -33 | 54* | 31
c1ccc2c(c1)Nc1ccncc1S2 | 19 | 0 | 55* | 25 | -4 | 52* | 77*
Nc1cc(Cl)ccc1C(=O)OCC(=O)NCC1CCCO1 (stereo not given) | 3 | -36 | 17 | -15 | 19 | -8 | .
Cc1noc(C)c1COC(=O)c1cc2c(C)nn(-c3ccc(F)cc3)c2s1 | -4 | 14 | 0 | 21 | -31 | 51* | 8
O=C(Nc1ccccc1)N1CCCc2ccccc21 | -1 | -12 | 8 | -25 | -14 | 6 | .
CCc1nnc(NC(=O)CSc2nnc3nc(C)cc(C)n23)s1 | 9 | 19 | 11 | 6 | 0 | 8 | .
CCCN1CCN(CC(=O)Nc2nncs2)CC1 | -12 | 7 | -10 | 16 | -10 | -3 | .
CC(NC(=O)c1cc2cc(F)ccc2[nH]1)c1ccccc1 (stereo not given) | 3 | -16 | 30 | -63 | -1 | 3 | .
O=C(c1nnsc1S(=O)(=O)c1ccc(Cl)cc1)N1CCOCC1 | 68* | 95* | 91* | 32 | -33 | 90* | 96*
O=C(OCc1c(-c2ccccc2)ncc2ccccc12)c1ccccc1C(F)(F)F | -43 | -1 | -12 | 3 | -17 | 36 | .
COc1ccc(C(=O)CCC(=O)N2CCN(c3ccc(C)cc3)C(C)C2)cc1 (stereo not given) | 14 | 17 | 3 | 6 | 3 | 9 | .
SMILES | TROY signal inh | Peg3 prom inh | TWEAK Fn14 block | HIF-2a block | KKLEB tox | CF NFkB block | CF NFkB inh conf
COc1ccc(NC(=O)Nc2nnc(-c3ccccc3SCc3ccccc3)s2)cc1 | -3 | -2 | -11 | 17 | -35 | 50* | 21
Cc1nc2ccc(Cl)cc2c(-c2ccccc2)c1C(=O)N(C)C | -4 | 21 | -18 | 11 | -8 | 0 | .
C[C@@]12CCC=C[C@H]1[C@H](c1ccc3ccccc3c1Br)N(Cc1ccccc1)C2=O | 17 | 45 | 2 | 26 | -21 | 57* | 40*
O=C(CSc1nncn1-c1ccccc1)N1CCCC1 | -18 | -19 | 0 | -5 | 14 | 7 | .
O=C(Nc1cccc(Cl)c1)Nc1cc(S(=O)(=O)N2CCCCC2)ccc1Cl | 56* | 66* | 84* | -22 | -46 | 50* | 75*
CC(=O)NC(c1ccc(C(C)C)cc1)c1c(O)ccc2ccccc12 (stereo not given) | 19 | 24 | 4 | 17 | -14 | 16 | .
COC(=O)[C@@]1(C(C)C)N=C(c2cc(OC)c(OC)c(OC)c2)[C@]2(O1)C(=O)Nc1ccccc12 | 16 | . | 8 | 16 | . | . | .
O=c1cc(-c2ccccc2Cl)oc2cc(O)cc(O)c12 | -9 | -233 | 36 | -128 | -1 | 66* | 77*
COc1cccc(NC(=O)Cn2nnc(C(=O)Nc3cc(Cl)ccc3OC)c2N)c1 | -30 | 19 | 5 | 0 | -36 | 56* | 9
S=C1SCN(Cc2ccccc2)CN1Cc1ccccc1 | 2 | 16 | 0 | 0 | -26 | 26 | .
FC(F)Sc1ccc(NC(=S)NCC2CCCCC2)cc1 | 24 | -75 | 35 | -164 | -39 | 50* | 61*
CCC1CSC(Nc2ccc(C(=O)/C=C/c3ccc(Oc4ccccc4)cc3)cc2)=N1 (stereo not given) | -36 | -118 | 14 | -25 | 1 | -16 | .
CCOC(=O)N1C(=O)[C@](c2ccc(Cl)cc2)(C(C)C)N1C(=O)OCC | -3 | 68* | 34 | 26 | -6 | 51* | 9
CCOc1ccc(C(C(=O)NCC2CCCO2)N(Cc2cccs2)C(=O)c2snc(C(N)=O)c2N)cc1 (stereo not given) | -7 | 48 | 26 | 5 | -30 | 72* | 72*
CC(C)(C)OC(=O)NCC(=O)Oc1cc2oc(=O)cc(-c3ccccc3)c2cc1Cl | 48 | 6 | 80* | 13 | 1 | 53* | 90*

Assay outcomes as filed in PubChem BioAssay.
